Experimental findings from PubChem BioAssay (NCATS) are described below.

Several values for one entry are separate records, joined by “and”; a condition that tells them apart may be missing. Equal values may be shown once. Unmarked numbers belong to inactive results. Results filed as inconclusive are left out. Activity calls are given as the source filed them.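 Rule for the calls, unless noted: active = compounds whose dose series gives a full or clear partial fitted curve of increased nuclear translocation; inconclusive = weak partial curve or effect only at the top dose; inactive = no dose-dependent translocation response.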

Test system in the first experiment: not listed separately
Description: Stat Signaling Pathway (AID 446; active = well fitted curve in either direction with a large enough effect, not every such curve was filed as active;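 note: ME-180 cervical cancer cells given 40 pM IL-6 alongside compound; SIE-controlled beta-lactamase reporter measured as 460/530 nm FRET emission ratio; % is set by controls: 0 for no effect and ±100 for the full control effect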). The note with it: ME-180 (cervical carcinoma) SIE beta-lactamase reporter, IL-6 stimulated, 5 h; series mostly up to 17.2 µM; activity, negative = inhibition: at the top concentration. Put shortly: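 IL-6/STAT signaling read in ME-180 cells via an SIE beta-lactamase reporter. Stimulus was 40 pM IL-6 (its AC50) for 5 hrs, so both activation and inhibition register.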
In the case of `O=C1C(O)=C(O)C(=O)C(O)=C1O`, the “activity, negative = inhibition” value is -10.8%.
Regarding `CC[N+](C)(CC)CCOC(=O)C(O)(c1ccccc1)C1CCCCC1` (stereo not drawn), the “activity, negative = inhibition” value is -0.708%.
Same read-out and setting: the value for `COc1ccc(C(Cl)=C(c2ccc(OC)cc2)c2ccc(OC)cc2)cc1` was 14.9%; that for `C[N+]1(C)CCC(=C(c2ccccc2)c2ccccc2)CC1` was -3.72%.
On to `COc1cc(NS(=O)(=O)c2ccc(N)cc2)ncn1`, for which the outcome was inactive.
As to `CC(=O)O[C@]1(C(C)=O)CC[C@H]2[C@@H]3C=C(C)C4=CC(=O)CC[C@]4(C)[C@H]3CC[C@@]21C`, the “activity, negative = inhibition” value was -1.82%.
Consider `COc1cc(C)nc(-n2nc(C)cc2OC)n1`, for which the “activity, negative = inhibition” value is 10.7%.
`O=C(O)CCC(=O)Nc1ccc(S(=O)(=O)Nc2nccs2)cc1`: the outcome was inactive.
As to `COc1ccc(C(=O)c2ccccc2O)c(O)c1`, the “activity, negative = inhibition” value was -13.8%.
Turning to `CC(C)(C)NC[C@H](O)COc1nsnc1N1CCOCC1`, the compound was classed as inactive.
For the compound `Cc1cc(-c2ccccc2)nnc1NCCN1CCOCC1`, the result was inactive.
As to `Nc1ccc(C(=O)NCC(=O)O)cc1`, the “activity, negative = inhibition” value was 0.643%.

The target in another experiment is Glucocorticoid receptor (Homo sapiens) (UniProt P04150). Description: GR-GFP Redistribution (AID 450). Note: potency is the fitted concentration of half-maximal effect. The note with it: U2OS GR-GFP nuclear translocation, laser cytometry, 2 h.
Chain of Glucocorticoid receptor (Homo sapiens) (P04150 whole entry, looked up): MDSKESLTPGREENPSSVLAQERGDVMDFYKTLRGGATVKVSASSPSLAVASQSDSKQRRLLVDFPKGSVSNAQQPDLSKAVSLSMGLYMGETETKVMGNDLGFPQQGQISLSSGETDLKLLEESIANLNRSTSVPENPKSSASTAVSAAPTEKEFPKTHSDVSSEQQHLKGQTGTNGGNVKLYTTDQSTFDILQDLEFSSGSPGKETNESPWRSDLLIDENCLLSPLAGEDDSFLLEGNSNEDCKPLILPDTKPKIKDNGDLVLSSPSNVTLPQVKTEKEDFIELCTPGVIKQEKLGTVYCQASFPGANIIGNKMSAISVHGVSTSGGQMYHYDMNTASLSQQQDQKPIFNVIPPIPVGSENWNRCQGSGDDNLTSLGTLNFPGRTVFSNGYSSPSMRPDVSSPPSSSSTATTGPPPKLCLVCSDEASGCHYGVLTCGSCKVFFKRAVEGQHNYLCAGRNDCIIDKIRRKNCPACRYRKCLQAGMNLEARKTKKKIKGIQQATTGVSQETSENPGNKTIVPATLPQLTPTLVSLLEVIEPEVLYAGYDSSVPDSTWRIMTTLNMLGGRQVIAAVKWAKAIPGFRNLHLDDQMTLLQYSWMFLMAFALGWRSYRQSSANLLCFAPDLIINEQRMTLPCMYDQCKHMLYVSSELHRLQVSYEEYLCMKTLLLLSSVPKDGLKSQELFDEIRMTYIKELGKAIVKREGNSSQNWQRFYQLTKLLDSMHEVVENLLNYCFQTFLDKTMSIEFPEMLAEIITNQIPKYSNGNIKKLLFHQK
`CCc1cc(Cl)c(OC)c(C(=O)NC[C@@H]2CCCN2CC)c1O`: the Potency is over 20.6 µM.
In the case of `CCCCN1C[C@H](O)[C@@H](O)[C@H](O)[C@H]1CO`, the Potency was over 20.6 µM.
On the same count and under the same terms, the value for `N=C(N)N1CCc2ccccc2C1` was over 20.6 µM; that for `CCCCCCCCNC(C)C(O)c1ccc(SC(C)C)cc1` (stereo not drawn) was over 20.6 µM.
On to `CCN(CC)CCNc1ccc(CO)c2sc3ccccc3c(=O)c12`, for which the Potency is over 20.6 µM.
For `O=C1C(O)=C(O)C(=O)C(O)=C1O`, the Potency is over 20.6 µM.
Consider `CC(C)(C)NCC(O)COc1cccc2c1C[C@H](O)[C@H](O)C2` (stereo partly drawn), for which the Potency was over 20.6 µM.
Consider `O=C1C(CCS(=O)c2ccccc2)C(=O)N(c2ccccc2)N1c1ccccc1` (stereo not drawn), for which the Potency is over 20.6 µM.
As for `CC[N+](C)(CC)CCOC(=O)C(O)(c1ccccc1)C1CCCCC1` (stereo not drawn), the Potency is over 20.6 µM.
Regarding `Cc1c(-c2ccccc2)oc2c(C(=O)OCCN3CCCCC3)cccc2c1=O`, the Potency was over 20.6 µM.
For the compound `O=C(O)CCNC(=O)c1ccccc1`, the Potency is over 20.6 µM.
For the compound `CC(=O)OC[C@H]1O[C@@H](n2ncc(=O)[nH]c2=O)[C@H](OC(C)=O)[C@@H]1OC(C)=O`, the Potency is over 20.6 µM.
On to `C[N+]12CCC(CC1)C(OC(=O)C(O)(c1ccccc1)c1ccccc1)C2` (stereo not drawn), for which the Potency was over 20.6 µM.
Regarding `COc1ccc(C(Cl)=C(c2ccc(OC)cc2)c2ccc(OC)cc2)cc1`, the Potency is over 20.6 µM.
Still for that read-out and setting: the value for `C[N+]1(C)CCC(=C(c2ccccc2)c2ccccc2)CC1` was over 20.6 µM; that for `COc1cc(NS(=O)(=O)c2ccc(N)cc2)ncn1` was over 20.6 µM; that for `CC(=O)O[C@]1(C(C)=O)CC[C@H]2[C@@H]3C=C(C)C4=CC(=O)CC[C@]4(C)[C@H]3CC[C@@]21C` was 0.00185 µM (active).
On to `NS(=O)(=O)Cc1noc2ccccc12`, for which the Potency was over 46 µM.
On the same count and under the same terms, the value for `COc1cc(C)nc(-n2nc(C)cc2OC)n1` was over 20.6 µM.
Still for that read-out and setting: the value for `O=C(O)CCC(=O)Nc1ccc(S(=O)(=O)Nc2nccs2)cc1` was over 20.6 µM.
With `COc1ccc(C(=O)c2ccccc2O)c(O)c1`, the Potency was over 20.6 µM.
On the same count and under the same terms, the value for `CCCCc1cc2ccccc2c(OCCN(C)C)n1` was over 20.6 µM; that for `CC(C)(C)NC[C@H](O)COc1nsnc1N1CCOCC1` was > 46 µM and > 20.6 µM.
Turning to `CNCCc1ccccn1`, the Potency was over 20.6 µM.
Consider `CN1CCc2cccc3c2[C@H]1Cc1ccc(O)c(O)c1-3`, for which the Potency was over 46 µM.
In the case of `Nc1ccc(C(=O)NCC(=O)O)cc1`, the Potency was over 20.6 µM.
Still for that read-out and setting: the value for `CCOC(=O)c1ccc(N)cc1` was over 20.6 µM.
Turning to `Cl/C(=C\n1cncn1)c1ccc(Cl)cc1Cl`, the Potency was over 46 µM.
In the case of `CN(C)CCC[C@@]1(c2ccc(F)cc2)OCc2cc(C#N)ccc21`, the Potency was over 46 µM.
On the same count and under the same terms, the value for `O=c1[nH]c(=O)n([C@H]2C[C@H](O)[C@@H](CO)O2)cc1F` was over 20.6 µM; that for `NS(=O)(=O)c1cc(C(=O)O)cc(N2CCCC2)c1Oc1ccccc1` was 2.81 µM (active).
Still for that read-out and setting: the value for `COc1ccccc1N1CCN(CCCCNC(=O)c2ccc(-c3ccc(C(C)=O)cc3)cc2)CC1` was over 46 µM.
Regarding `CN(C)CCOC(=O)C(c1ccccc1)C1(O)CCCC1` (stereo not drawn), the Potency is over 20.6 µM.

Another experiment has the same target. Description: GR-EFC Redistribution (AID 451; calls by dose curve; note: potency is the fitted concentration of half-maximal effect). The note with it: CHO-K1 GR-EFC translocation, beta-gal luminescence, 2 h. Put shortly:
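CHO-K1 cells expressing nuclear EA and GR-ED fragments of b-gal; compounds titrated up to 46 uM final, 2 h at 37 C. GR nuclear translocation read as complemented b-gal luminescence after 1 h RT detection.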
`CCc1cc(Cl)c(OC)c(C(=O)NC[C@@H]2CCCN2CC)c1O`: the Potency was over 20.6 µM.
Take `N=C(N)N1CCc2ccccc2C1`: the Potency was over 20.6 µM.
Same read-out and setting: the value for `CCN(CC)CCNc1ccc(CO)c2sc3ccccc3c(=O)c12` was over 20.6 µM.
The same measure, in the same setting: the value for `O=C1C(O)=C(O)C(=O)C(O)=C1O` was over 20.6 µM; that for `O=C1C(CCS(=O)c2ccccc2)C(=O)N(c2ccccc2)N1c1ccccc1` (stereo not drawn) was over 20.6 µM; that for `Cc1c(-c2ccccc2)oc2c(C(=O)OCCN3CCCCC3)cccc2c1=O` was over 20.6 µM.
The same measure, in the same setting: the value for `COc1ccc(C(Cl)=C(c2ccc(OC)cc2)c2ccc(OC)cc2)cc1` was over 20.6 µM; that for `C[N+]1(C)CCC(=C(c2ccccc2)c2ccccc2)CC1` was over 20.6 µM.
Consider `COc1cc(NS(=O)(=O)c2ccc(N)cc2)ncn1`, for which the Potency is over 20.6 µM.
The same measure, in the same setting: the value for `NS(=O)(=O)Cc1noc2ccccc12` was over 46 µM; that for `COc1cc(C)nc(-n2nc(C)cc2OC)n1` was over 20.6 µM; that for `O=C(O)CCC(=O)Nc1ccc(S(=O)(=O)Nc2nccs2)cc1` was over 20.6 µM.
Turning to `COc1ccc(C(=O)c2ccccc2O)c(O)c1`, the Potency was over 20.6 µM.
Consider `CCCCc1cc2ccccc2c(OCCN(C)C)n1`, for which the Potency is over 20.6 µM.
Still for that read-out and setting: the value for `CC(C)(C)NC[C@H](O)COc1nsnc1N1CCOCC1` was > 46 µM and > 20.6 µM; that for `CNCCc1ccccn1` was over 20.6 µM.
With `CN1CCc2cccc3c2[C@H]1Cc1ccc(O)c(O)c1-3`, the Potency was over 46 µM.
For the compound `Nc1ccc(C(=O)NCC(=O)O)cc1`, the Potency was over 20.6 µM.
Still for that read-out and setting: the value for `CCOC(=O)c1ccc(N)cc1` was over 20.6 µM; that for `Cl/C(=C\n1cncn1)c1ccc(Cl)cc1Cl` was over 46 µM.
Still for that read-out and setting: the value for `CN(C)CCC[C@@]1(c2ccc(F)cc2)OCc2cc(C#N)ccc21` was over 46 µM; that for `NS(=O)(=O)c1cc(C(=O)O)cc(N2CCCC2)c1Oc1ccccc1` was over 20.6 µM; that for `COc1ccccc1N1CCN(CCCCNC(=O)c2ccc(-c3ccc(C(C)=O)cc3)cc2)CC1` was over 46 µM.
